According to PubChem BioAssay AID1866 (The Scripps Research Institute Molecular Screening Center, 2009):
In all, about 1,300 compounds went through this assay and about 40 (3%) were called active. Only a sample is shown. Values without a mark were called inactive.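 Rule for the calls: active = inhibition above that campaign's mean inhibition plus 3 SD (cut at about 0.46% in these data); inactive = the rest.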

molecular target: Beta-lactamase TEM (Escherichia coli) (UniProt P62593); assay: inhibition of purified E. coli TEM-1 enzyme – biochemical, epi-absorbance, HTS, counter-screen for VIM-2 inhibitor project (AID 1866); conditions: Purified TEM-1, nitrocefin hydrolysis, epi-absorbance fluorescence; at 5.6 µM; stronger effect = higher value;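 note: 0% = TEM-1 with DMSO and 100% = TEM-1 with 100 µM potassium clavulanate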
Sequence (P62593 whole entry, looked up): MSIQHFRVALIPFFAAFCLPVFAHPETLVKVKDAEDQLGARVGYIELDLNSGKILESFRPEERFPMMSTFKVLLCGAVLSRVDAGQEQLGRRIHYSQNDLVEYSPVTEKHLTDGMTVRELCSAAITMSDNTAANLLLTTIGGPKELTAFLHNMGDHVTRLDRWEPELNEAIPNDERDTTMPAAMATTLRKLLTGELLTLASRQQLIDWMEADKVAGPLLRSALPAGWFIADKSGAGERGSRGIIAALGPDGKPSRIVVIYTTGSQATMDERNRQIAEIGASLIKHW

Compared with `COc1ccc(CCn2c(=N)c(C(=O)NCC3CCCO3)cc3c(=O)n4cccc(C)c4nc32)cc1OC` (configuration not stated), `CCN1CCN(CCNC(=O)c2ccc3c(c2)NC(=O)/C(=C\c2ccc(OC)c(OC)c2)S3)CC1` is lower in inhibition: -5.02% for the first, -9.31% for the second.

First: Cc1nc2ccccc2c2oc(C(=O)NCCCN3CCC(C)CC3)cc12
Second: CCC1CCCCN1CCCNC(=O)c1cc2c(Cl)nc3ccccc3c2s1 (configuration not stated)
The inhibition of the first is lower: -6.75% for the first, -6.12% for the second.

First: CNC(=O)c1ccsc1NC(=O)c1ccc(S(=O)(=O)N2CCOCC2)cc1
Second: COC(=O)c1c(NC(=O)c2ccc(S(=O)(=O)N3CCOCC3)cc2)sc2c1CCN(C(C)C)C2
The inhibition of the first is lower: -7.75% for the first, -6.47% for the second.

`Fc1ccc(-c2ccc(CNCc3ccccn3)o2)cc1Cl` and `Clc1cc(-c2ccc(/C=N/n3cnnc3)o2)ccc1Br` are the same in inhibition: -5.72% for the first, -5.72% for the second.

Going from `CCN(CC)c1ccc2cc(C(N)=O)/c(=N\NC(=O)c3ccncc3)oc2c1` to `CCN(CC)CCOc1ccc2c(c1)C(=NNC(=O)c1ccccn1)c1cc(OCCN(CC)CC)ccc1-2`, the inhibition falls from -8.43% to -8.91%.

First: O=C(COc1cc2oc(=O)c3c(c2cc1Cl)CCC3)NCCCN1CCOCC1
Second: NC(=O)C1CCN(C(=O)COc2ccc3c4c(c(=O)oc3c2)CCC4)CC1
The inhibition of the first is higher: -0.53% for the first, -5.63% for the second.

First: COc1ccc(-c2nn3c(-c4ccccc4)nnc3s2)cc1OC
Second: COc1cc(-c2nn3c(-c4cccc(C)c4)nnc3s2)cc(OC)c1OC
The inhibition of the first is lower: -11.4% for the first, -6.23% for the second.

Going from `CCOC(=O)N1CCN(C(=O)C2CCN(c3ncnc4c3sc3cccc(F)c34)CC2)CC1` to `CCN1CCN(C(=O)Cn2nc(C)n3c(cc4c(OC)cccc43)c2=O)CC1`, the inhibition falls from -5.6% to -7.04%.

Compared with `COc1ccc(Nc2cc(C)nc(-n3nc(C)cc3C)n2)cc1`, `Cc1cc(C)c2nc3nc(C)cc(C)c3c(N)c2c1` is higher in inhibition: -7.46% for the first, -4.56% for the second.

Compared with `Cn1c(-c2sccc2OCc2cccc(C(F)(F)F)c2)n[nH]c1=S`, `C=CCn1c(-c2ccccc2OCC)n[nH]c1=S` is higher in inhibition: -7.73% for the first, -3.6% for the second.

Compared with `CCOc1cc(/C=C2\SC(N3CCCCC3)=NC2=O)ccc1O`, `CCOc1cc(/C=C2\SC(N3CCCC(C)C3)=NC2=O)ccc1O` (configuration not stated) is higher in inhibition: -8.67% for the first, -1.56% for the second.

First: Cc1ccc(Cl)cc1-c1ccc(/C=N/n2cnnc2)o1
Second: Cc1cc([N+](=O)[O-])c(-c2ccc(/C=N/n3cnnc3)o2)cc1Cl
The inhibition of the first is higher: -6.18% for the first, -6.25% for the second.

Compared with `CCN1CCCC1CNC(=O)c1cc2c(=O)n(C)c3ccccc3c2n1C` (configuration not stated), `CC1CCCC(C)N1CCCNC(=O)c1cc2c(=O)n(C)c3ccccc3c2n1C` (configuration not stated) is lower in inhibition: -6.31% for the first, -6.6% for the second.

Compared with `COc1ccc(Cc2nnc(NS(=O)(=O)Cc3ccccc3)s2)cc1`, `CCCc1ccc(OCCNC(=O)c2ccco2)cc1` is lower in inhibition: -3.28% for the first, -6.4% for the second.

First: Cc1cc(NCc2ccco2)n2c(nc3ccccc32)c1C#N
Second: CCOCCCNc1c(CC)c(C)c(C#N)c2nc3ccccc3n12
The inhibition of the first is lower: -6.6% for the first, -5.82% for the second.

First: CC(=O)c1ccc(-c2ccc(Cn3c(C)nc4cc(N)c(C)nc43)cc2)cc1
Second: CN1CCN(c2ccc(NC(=O)c3ccc4c(c3)[nH]c(=O)n4Cc3ccc(F)cc3)cc2)CC1
The inhibition of the first is higher: -6.56% for the first, -7.55% for the second.

Compared with `CC(NS(=O)(=O)c1ccccc1)c1n[nH]c(=S)n1-c1ccccc1` (configuration not stated), `O=c1[nH]c(-c2ccccc2)c(-c2ccccc2)[nH]1` is higher in inhibition: -5.56% for the first, -4.67% for the second.

Compared with `O=C1Nc2cc(C(=O)N3CCC(N4CCCCC4)CC3)ccc2S/C1=C\c1ccccc1`, `Cc1ccc2nc(C)c3c(c2c1)N(c1ccccc1)CC3` is higher in inhibition: -5.79% for the first, -5.53% for the second.

Going from `CCc1cc(=O)oc2cc(C)cc(OCC(=O)N3CCC[C@@H]3C(=O)O)c12` to `COc1cc(NC(=O)C2=C(C)OCCS2)c(Cl)cc1C(=O)NCCN1CCN(C)CC1`, the inhibition falls from -5.9% to -9.7%.

First: O=C(NC(=S)Nc1ccccc1C(=O)O)c1ccc(-c2ccc(Br)cc2)o1
Second: O=C(NCCCN1CCOCC1)c1cnn2c(-c3ccccc3)cc(-c3ccccc3)nc12
The inhibition of the first is lower: -8.31% for the first, -5.7% for the second.

Going from `CN(C)CCNc1ccc(-c2n[nH]c(=O)c3ccccc23)cc1[N+](=O)[O-]` to `Cn1c2ccccc2c(=O)c2c(O)cccc21`, the inhibition rises from -7.17% to -0.94%.

Going from `Cc1cc(-c2ccc(/C=N/n3cnnc3)o2)c([N+](=O)[O-])cc1C` to `COc1cc(/C=N/Nc2nn3cnnc3c3ccccc23)cc(OC)c1OC`, the inhibition rises from -5.24% to -3.82%.

First: CC(C)(C)CC(=O)Nc1nnc(SCC(=O)NCc2cccs2)s1
Second: COc1nc(N=C(N)N)nc2c(C)cccc12
The inhibition of the first is lower: -5.92% for the first, -4.69% for the second.

First: COC(=O)c1ccc(-c2noc(CN(Cc3ccccn3)CC3CCCO3)n2)cc1 (configuration not stated)
Second: COc1ccc(/C=N/N(C)C2=NS(=O)(=O)c3ccccc32)cc1OC
The inhibition of the first is lower: -7.22% for the first, -6.76% for the second.

First: Nc1nnc2c(C(F)(F)F)nc3ccccc3n12
Second: Nc1cccc2c1C(=O)N(Cc1nnc(-c3ccccc3Br)o1)C2=O
The inhibition of the first is lower: -1.12% for the first, -0.93% for the second.

Compared with `Cn1c(=O)c2c(nc(N3CCOCC3)n2CCNC2=NCCC2)n(C)c1=O`, `Cc1cccn2c(=O)c(C=O)c(Nc3ccc(S(N)(=O)=O)cc3)nc12` is lower in inhibition: -4.49% for the first, -4.52% for the second.
